Laboratory results published in ChEMBL document CHEMBL3988442, “University of Dundee, Small-Polar-MMV Screening Library” (2021).
About 13,000 (27%) of roughly 48,000 compounds showed an effect of 50% or more. The list shows a part of the results.

What follows are molecules tested on Wolbachia pipientis (assay: Anti-Wolbachia Cell-Based Screen). Details: 5 µM.
Format: functional
Design: scale not given: in the data most compounds retested in dose-response had high values

Structure (SMILES)	Percent Effect
Cc1cc(C(=O)NC(C)c2nnn[nH]2)c2ccc(C)c(C)c2n1 (configuration not stated)	-4.141%
Cc1cc(C[C@@H]2COC[C@H]2NCc2ccccc2C(F)(F)F)on1.O=C(O)CC(O)(CC(=O)O)C(=O)O	-4.697%
Cc1[nH]ccc1C(=O)N[C@H]1CN(S(C)(=O)=O)C[C@@H]1C1CC1	3.151%
CC(=O)c1sc(C(NC(=O)c2ccccc2)C2CC2)nc1C (configuration not stated)	5.718%
O=C(Cc1ccsc1)N1CCC(O)(CN2CCc3ccccc3C2)C1 (configuration not stated)	104.8%
O=C1CNc2ncnc(Nc3cnn(Cc4ccccc4)c3)c2N1	115.8%
CC(C)n1ccnc1CN1CCOC(CCc2ccccc2)C1 (configuration not stated)	-13.14%
CC(=O)N1CCCN(C(=O)CCc2c(C)noc2C)CC1	-13.07%
Cc1cccc(C(=O)N(CC(=O)O)CC(C)C)c1	94.29%
Cc1ccccc1-n1cc(-c2ccnc(N[C@@H](CO)C(C)C)n2)cn1	-0.1007%
CCOc1ncccc1C(=O)N(C)C1CCN(c2ccccn2)CC1	144.5%
CC(=O)N1Cc2ccccc2CC1C(=O)Nc1cc(C)ccn1 (configuration not stated)	-13.21%
CCOc1ccccc1-n1c(C2CC(=O)N(C)C2)n[nH]c1=O (configuration not stated)	114.8%
CNc1nc(C(=O)N2CCN(c3cc(C)nc(C)c3)CC2)cs1	104.9%
O=C1CC(c2ccccc2)c2snc(C(=O)O)c2N1 (configuration not stated)	-4.128%
O=C(NCc1sc2ccccc2c1Cl)c1cc2n(n1)CCNC2	92.76%
CC(C)CNC(=O)CNC(=O)NC(C)COc1ccccc1F (configuration not stated)	103.7%
CO[C@H]1COCCN(C(=O)c2ccc(C(F)(F)F)cc2)C1	-0.5949%
CC1CCCN(S(=O)(=O)NCCCn2ccc3ccccc32)C1 (configuration not stated)	-2.865%
Cc1occc1C(=O)N1CC[C@@H](N2CCOCC2)[C@@H]1Cc1ccccc1	5.558%
Cc1nnc(N2C[C@H](OCCCn3cccn3)[C@H]3OCCC[C@H]32)s1	1.098%
CCCN1CCC(N2CCN(c3cc(C)nc(COC)n3)CC2)CC1	-8.34%
CCC(=O)Nc1ccc(C(C)Nc2nc3c(cnn3C)c(=O)[nH]2)cc1 (configuration not stated)	-8.968%

Structure (SMILES)	Percent Effect
CN(C)C(=O)c1cccc(NC(=O)Cc2cc(F)ccc2F)n1	-6.771%
Cc1nc(C)n(CC2CN(CC(=O)Nc3nccs3)CCO2)n1 (configuration not stated)	1.962%
CCCn1ncc(-c2ccnc(NC3CCSC3)n2)c1C (configuration not stated)	-13.99%
Cc1ccnn1CCC(=O)N1CCOC(CCc2ccccc2)C1 (configuration not stated)	-2.997%
Cc1ccccc1CNC(=O)Cc1c(C)nc2cc(=O)[nH]n2c1C	1.807%
CN(C)C(=O)COC1COC2(CCN(c3cccc(F)c3)CC2)C1.O=C(O)C(F)(F)F (configuration not stated)	-1.854%
Cc1cc(N2CCN(C(=O)c3cc(Cl)c[nH]3)CC2)nc(C)n1	-11.81%
Cc1cccc(CCC(=O)Nc2cccnc2N2CCC(O)CC2)c1	-21.77%
Cc1nc(-c2ccccc2)n(CC(=O)NC2CCCC2)n1	94.43%
CN1CCOC(CNC(=O)Cc2coc(-c3ccccc3)n2)C1 (configuration not stated)	107.6%
CCCNC(=O)C1CCN(CC2(O)CCC(C)CC2)CC1 (configuration not stated)	-9.033%
Cn1c(CCNC(=O)C2CCCN(C3CCOCC3)C2)n[nH]c1=O (configuration not stated)	-0.6939%
COCCNC(=O)[C@H]1C[C@@](CC(C)C)(C(=O)O)N(C)[C@H]1c1cccnc1	-5.7%
CN(CC1Cc2ccccc2CN1C)C(=O)CSc1ccccn1 (configuration not stated)	0.2013%
CCc1noc(CC)c1CNC(=O)Nc1cccc(C(=O)N(C)C)c1	14.38%
CN1[C@@H](C(=O)NCC2CC2)C[C@@H]2CN(Cc3ccsc3)C[C@@H]21.O=C(O)C(F)(F)F.O=C(O)C(F)(F)F	95.65%
CC(C)c1cc(NC(CCO)c2ccccc2)n2nccc2n1 (configuration not stated)	9.375%
COc1c(CNC2CCN(c3ncccn3)CC2)c(C)nn1C	109.2%
O=C(c1ccc(O)nc1)N1CCN(C(=O)c2ccc(F)c(F)c2)CC1	-0.8885%
COCC1c2nnn(CC3CC3)c2CCN1C(=O)N1CCCC1 (configuration not stated)	-0.306%
Cc1ncnc2c1CCN(C(=O)c1ccnnc1)CC2	-1.373%
CCc1nccn1C1CCCN(C(=O)c2ccc(OC)c(OC)c2)C1 (configuration not stated)	97.86%
COc1ccccc1NC(=O)NCCCC(=O)Nc1cn[nH]c1	3.089%

Structure (SMILES)	Percent Effect
CCOc1ccc(CNCCCn2ccnc2)cc1OC	-15.55%
Cc1ccoc1-c1nnc(CN2CCCC(Cn3cncn3)C2)o1 (configuration not stated)	-5.411%
CN(CC1(CO)CCC1)C(=O)C1CCC(=O)N(Cc2ccc(Cl)cc2)C1 (configuration not stated)	0.1062%
Cc1cccc(CN2CCOC3(CCCN(CC(=O)N(C)C)C3)C2)n1.O=C(O)C(F)(F)F.O=C(O)C(F)(F)F (configuration not stated)	7.418%
CNc1ncc(-c2ccc(NC(=O)[C@@H]3CCCCN3)cc2)cn1	112.9%
Cc1cnn(CC2CCCN2C(=O)CCc2ccsc2)c1 (configuration not stated)	-5.285%
CC(NC(=O)NCc1cccnc1N(C)C)c1ccc(F)cc1 (configuration not stated)	97.94%
CSc1ncccc1C(=O)NCCC(O)c1cccs1 (configuration not stated)	13.17%
CCn1c(C)nnc1CN(C)C1CCN(CCc2ccncc2)C1 (configuration not stated)	1.632%
Cc1noc(C(C)C)c1C(=O)NCCC(=O)N1CCCCC1	90.26%
CS(=O)(=O)NC1CCN(C(=O)c2ccc3ccccc3c2)C1 (configuration not stated)	-0.4422%
CN(CCn1nc2ccccn2c1=O)CC(=O)N(C)C1CCCCC1	82.2%
COCCNC(=O)C(C)n1cc(Br)cn1 (configuration not stated)	8.857%
CCc1nccn1C1CCCN(C(=O)c2ccnc(C)n2)C1 (configuration not stated)	1.971%
CCOCC1CN(S(=O)(=O)N(C)C)Cc2cnn(CC)c21.O=C(O)C(F)(F)F (configuration not stated)	-6.757%
Cc1cccc(C(=O)N2CCSCC2)c1NC(=O)c1cccnc1	-13.65%
O=C(O)CCc1cc2n(n1)CCN(Cc1cnc(N3CCCC3)nc1)C2	-15.82%
Cn1cccc1-c1cc(C(=O)N2CCCC2C(F)(F)F)[nH]n1 (configuration not stated)	19.39%
Cc1ccc(C2(CN3CCN(c4ncccn4)CC3)CCNCC2)nc1	-14.8%
Cc1noc([C@@]23CCO[C@@H]2CCN(C(=O)c2ccsc2)C3)n1	10.18%
CN(Cc1cccc(F)c1)C(=O)CN1CCCCC1Cn1cncn1 (configuration not stated)	-4.656%
